Test results taken from the supplement of paper PMC8728848.
Only a selection was taken, and the strongest signals are over-represented in it overall.

B1: STA (Solanum tuberosum) (protein)
chain: NASAPLPYPQCGLKKGGGKCIKTGECCSIWGWCGTTSDYCAPGYCQKQCPGPYPQGRCGWQANGKSCPTGTGQCCSNAGWCGTTSDYCAPNNCQSQCKLPPPPPSPPPPPPSPPPPSPPPPPPSPPPPSPSPPPPPPSPPPPSPPPPSPPPPSPPPPPSPSPPPPPPSPPPPPPPLPYPQCGMKKGGGKCIKTGECCSIWGWCGTTSKYCSPGYCQMQCPDPYPEGRCGWQANGKSCPTGTGQCCSNAGWCGTTSAYCAPVNCQAQCNTTTLTSPIKNRMRGIESFMLNVV
B2: CD23 (Homo sapiens) (protein)
chain: MELQVSSGFVCNTCPEKWINFQRKCYYFGKGTKQWVHARYACDDMEGQLVSIHSPEEQDFLTKHASHTGSWIGLRNLDLKGEFIWVDGSHVDYSNWAPGEPTSRSQGEDCVMMRGSGRWNDAFCDRKLGAWVCDRLATCTPPASEGSAESMGPDSRPDPDGRLPTPSAPLHS

Experiments:
Assay in all cases: glycan array binding signal (z-score within array); higher = stronger binding
Settings in all cases: glycan notation: IUPAC condensed, linker removed
[1] = target: Fuc(a1-2)Gal(b1-4)GlcNAc6S
Outline: (§1)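 The binding signal is a Z-score computed within each array. Data were drawn from 3228 arrays in the Consortium for Functional Glycomics database, restricted to those with a known protein sequence. Scores were averaged over arrays of the same protein sequence at different concentrations or buffers, and over linkers, and negative values can be taken as non-binding.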

[2] = target: Fuc(a1-2)Gal(b1-4)[Fuc(a1-3)]GalNAc(b1-3)Gal(b1-4)[Fuc(a1-3)]GlcNAc(b1-3)Gal(b1-4)[Fuc(a1-3)]GalNAc
Outline: as §1

[3] = target: Fuc(a1-2)[GalNAc(a1-3)]Gal(b1-4)GlcNAc
Outline: as §1

[4] = target: Gal(a1-3)Gal(b1-4)GlcNAc
Outline: as §1

[5] = target: Gal(b1-4)GalNAc(b1-3)[Fuc(a1-2)]Gal(b1-4)GlcNAc
Outline: as §1

[6] = target: Gal(b1-4)GlcNAc(b1-6)GalNAc
Outline: as §1

[7] = target: Gal3S(b1-4)GlcNAc
Outline: as §1

[8] = target: Gal3S(b1-4)GlcNAc6S
Outline: as §1

[9] = target: Gal4S(b1-4)GlcNAc
Outline: as §1

[10] = target: GlcNAc(b1-3)[GlcNAc(b1-6)]GlcNAc
Outline: as §1

[11] = target: Man(a1-2)Man(a1-2)Man(a1-6)[Man(a1-3)]Man
Outline: as §1

[12] = target: Neu5Ac(a2-3)Gal
Outline: as §1

[13] = target: Neu5Ac(a2-3)Gal(b1-4)GlcNAc6S
Outline: as §1

[14] = target: Neu5Ac(a2-3)Gal(b1-4)[Fuc(a1-3)]GlcNAc6S
Outline: as §1

[15] = target: Neu5Ac(a2-8)Neu5Ac(a2-8)Neu5Ac(a2-3)Gal(b1-4)Glc
Outline: as §1

[16] = target: Neu5Ac9Ac(a2-6)Gal(b1-4)GlcNAc
Outline: as §1

[17] = target: Fuc(a1-2)Gal(b1-4)[Fuc(a1-3)]GlcNAc
Outline: as §1

[18] = target: Fuc(a1-2)[Gal(a1-3)]Gal
Outline: as §1

[19] = target: Fuc(a1-2)[Gal(a1-3)]Gal(b1-3)GlcNAc
Outline: as §1

[20] = target: Fuc(a1-2)[Gal(a1-3)]Gal(b1-4)[Fuc(a1-3)]GlcNAc
Outline: as §1

[21] = target: Fuc(a1-2)[GalNAc(a1-3)]Gal(b1-4)[Fuc(a1-3)]GlcNAc
Outline: as §1

[22] = target: Fuc(a1-3)[Gal3S(b1-4)]Glc6S
Outline: as §1

[23] = target: Fuc(a1-3)[Gal3S(b1-4)]GlcNAc6S
Outline: as §1

[24] = target: Gal(a1-6)Glc
Outline: as §1

[25] = target: Gal(b1-4)GlcNAc(b1-2)Man(a1-3)[Gal(b1-4)GlcNAc(b1-2)Man(a1-6)]Man(b1-4)GlcNAc(b1-4)GlcNAc
Outline: as §1

[26] = target: GalNAc(b1-4)GlcNAc
Outline: as §1

[27] = target: GlcNAc(b1-2)Man(a1-3)[GlcNAc(b1-2)Man(a1-6)]Man(b1-4)GlcNAc(b1-4)GlcNAc
Outline: as §1

[28] = target: GlcNAc(b1-3)Gal(b1-3)GalNAc
Outline: as §1

[29] = target: GlcNAc(b1-3)Gal(b1-4)Glc
Outline: as §1

[30] = target: Neu5Ac(a2-3)Gal(b1-3)GlcNAc(b1-3)Gal(b1-3)GlcNAc
Outline: as §1

[31] = target: Neu5Ac(a2-3)Gal(b1-4)[Fuc(a1-3)]GlcNAc(b1-3)Gal
Outline: as §1

[32] = target: Neu5Ac(a2-3)Gal(b1-4)[Fuc(a1-3)]GlcNAc(b1-3)Gal(b1-4)GlcNAc
Outline: as §1

[33] = target: Neu5Ac(b2-6)GalNAc
Outline: as §1

[34] = target: Neu5Gc(a2-6)Gal(b1-4)GlcNAc
Outline: as §1

Row | Binder | glycan array binding signal (z-score) [1] | glycan array binding signal (z-score) [2] | glycan array binding signal (z-score) [3] | glycan array binding signal (z-score) [4] | glycan array binding signal (z-score) [5] | glycan array binding signal (z-score) [6] | glycan array binding signal (z-score) [7] | glycan array binding signal (z-score) [8] | glycan array binding signal (z-score) [9] | glycan array binding signal (z-score) [10] | glycan array binding signal (z-score) [11] | glycan array binding signal (z-score) [12] | glycan array binding signal (z-score) [13] | glycan array binding signal (z-score) [14] | glycan array binding signal (z-score) [15] | glycan array binding signal (z-score) [16] | glycan array binding signal (z-score) [17] | glycan array binding signal (z-score) [18] | glycan array binding signal (z-score) [19] | glycan array binding signal (z-score) [20] | glycan array binding signal (z-score) [21] | glycan array binding signal (z-score) [22] | glycan array binding signal (z-score) [23] | glycan array binding signal (z-score) [24] | glycan array binding signal (z-score) [25] | glycan array binding signal (z-score) [26] | glycan array binding signal (z-score) [27] | glycan array binding signal (z-score) [28] | glycan array binding signal (z-score) [29] | glycan array binding signal (z-score) [30] | glycan array binding signal (z-score) [31] | glycan array binding signal (z-score) [32] | glycan array binding signal (z-score) [33] | glycan array binding signal (z-score) [34]
1 | B1 | 0.551 | -0.504 | 2.86 | 3.27 | 0.033 | 2.69 | 2.55 | 2.58 | 3.08 | -0.269 | -0.506 | -0.507 | 3.23 | -0.49 | -0.5 | -0.498 |  |  |  |  |  |  |  |  |  |  |  |  |  |  |  |  |  | 
2 | B2 | -0.186 |  |  |  |  |  |  |  |  |  |  |  |  |  |  | 1.43 | 0.228 | -0.374 | -0.086 | 0.988 | 0.752 | 2.25 | 0.491 | 0.204 | -0.225 | -0.48 | -0.157 | 1.43 | -0.494 | -0.189 | -0.435 | 1.15 | -0.582 | -0.645
